The subject of the first assay is cpb. As to the kind of experiment: MAPPIT interaction score (arbitrary units); higher = stronger binary interaction signal, active = hit call of the paper. To be noted: MAPPIT configuration: N-C; pair source set: Lit-BM-16. As for the experimental part: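 MAPPIT in HEK293T cells: Drosophila bait and prey ORFs (from the FlyBi ORF collection) were co-transfected in quadruplicate, with two wells stimulated by erythropoietin. Interaction-dependent JAK-STAT activation was read out with a STAT-responsive firefly luciferase reporter. Positive calls use the 99th percentile of random reference set (RRS) scores within each batch […]. Batches Dvs01 and Dvs02 used the N-N configuration and Dvs04 the N-C configuration. Pairs come from FlyBi screens, CuraGen, DPiM, Finley Y2H, Lit-BM-16, Lit-BS-16 and RRS.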
Chain of cpa (chain, as listed by the source): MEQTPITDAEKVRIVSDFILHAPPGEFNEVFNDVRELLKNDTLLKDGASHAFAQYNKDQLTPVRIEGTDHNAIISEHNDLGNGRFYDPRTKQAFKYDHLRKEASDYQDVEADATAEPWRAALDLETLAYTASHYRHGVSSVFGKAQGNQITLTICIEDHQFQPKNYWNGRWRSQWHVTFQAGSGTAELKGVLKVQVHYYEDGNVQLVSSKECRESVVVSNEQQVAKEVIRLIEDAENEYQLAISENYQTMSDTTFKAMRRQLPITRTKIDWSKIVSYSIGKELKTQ
For the substance cpa, the MAPPIT interaction score was 4.39 (active).

The assay is the same for the next values; noted with them: MAPPIT configuration: N-N; pair source set: Lit-BM-16.
Turning to cpa, the MAPPIT interaction score is 6.04 (active).
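Further: HEK293T cells with Epo stimulation, STAT-responsive firefly luciferase reporter, fold induction versus unstimulated cells divided by the larger fold induction of two negative controls lacking either bait or prey.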
